Assay outcomes as filed in PubChem.
PME-1 primary = PME-1 inhibitors via competitive probe labeling, primary screen, biochemical, fluorescence polarization, FP-Rh probe, HTS; Protein phosphatase methylesterase 1 (Homo sapiens), Q9Y570; recombinant PME-1; inhibition, % at 5.9 µM; 320,000 tested, 0.53% active;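 active means inhibition above the campaign mean of all compounds plus 3 SD, cut at about 26% in these data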;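 further: competitive labeling of PME-1 active site by serine hydrolase directed probe; inhibitors block probe labeling so polarization falls and inhibition rises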
GSTO1 inh = inhibitors of recombinant GSTO1, primary screen, counter-screen for RBBP9 inhibitor project, biochemical, fluorescence polarization | inhibition, % at 5.96 µM | Glutathione S-transferase omega-1 (Homo sapiens), P78417 | 300,000 tested, 1.1% active | activity-based probe fluorescence polarization;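 active means inhibition above the campaign mean inhibition plus 3 SD, cut at about 35% in these data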
PREPL inhibitor = PREPL enzyme inhibitors, primary screen, biochemical, fluorescence polarization; Prolyl endopeptidase-like (Homo sapiens), Q4J6C6; recombinant PREPL, fluorescence polarization activity-based probe; inhibition, % at 5.96 µM; 320,000 tested, 0.68% active; AID 2751, 2010
Target sequence (Q4J6C6 whole entry, looked up): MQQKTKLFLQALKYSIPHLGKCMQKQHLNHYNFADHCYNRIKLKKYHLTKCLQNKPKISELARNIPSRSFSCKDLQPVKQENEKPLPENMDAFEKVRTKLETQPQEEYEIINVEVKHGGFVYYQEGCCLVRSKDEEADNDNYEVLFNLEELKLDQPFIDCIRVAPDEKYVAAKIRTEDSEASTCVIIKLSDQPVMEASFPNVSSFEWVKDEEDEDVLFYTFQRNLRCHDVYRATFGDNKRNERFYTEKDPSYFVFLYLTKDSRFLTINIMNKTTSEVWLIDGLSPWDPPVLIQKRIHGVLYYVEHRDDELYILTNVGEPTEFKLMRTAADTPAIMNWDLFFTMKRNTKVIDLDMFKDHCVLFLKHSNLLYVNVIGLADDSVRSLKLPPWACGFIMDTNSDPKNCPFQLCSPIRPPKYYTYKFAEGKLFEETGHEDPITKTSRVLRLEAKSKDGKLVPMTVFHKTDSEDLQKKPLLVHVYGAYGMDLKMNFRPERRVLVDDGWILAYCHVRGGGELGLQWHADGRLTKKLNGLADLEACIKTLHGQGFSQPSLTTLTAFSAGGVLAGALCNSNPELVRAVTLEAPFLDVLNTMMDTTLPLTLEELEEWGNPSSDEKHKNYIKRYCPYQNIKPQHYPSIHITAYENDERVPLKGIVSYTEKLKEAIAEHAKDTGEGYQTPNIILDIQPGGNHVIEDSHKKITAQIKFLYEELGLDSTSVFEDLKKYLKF
LYPLA2 counter = LYPLA2 inhibitors, primary screen, counter-screen for PME1 inhibitor project, biochemical, fluorescence polarization, FP-Rh probe ABPP. recombinant LYPLA2. inhibition, % at 5.9 µM. 320,000 tested, 0.38% active. Acyl-protein thioesterase 2 (Homo sapiens), O95372;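 active means inhibition above the screen-wide mean plus 3 SD, limit set per campaign, cut at about 26% in these data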
LYPLA1 inh = LYPLA1 inhibitors, primary screen, counter-screen for PME1 inhibitor project, biochemical, fluorescence polarization, FP-Rh probe ABPP; AID 2174, 2009; 320,000 tested, 0.16% active; inhibition, % at 5.9 µM; recombinant LYPLA1;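 active means inhibition above the mean of all tested compounds plus 3 SD, set per campaign, cut at about 14% in these data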;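 further: inhibitors block serine hydrolase probe labeling of LYPLA1 so polarization falls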
Fam108B counter = mouse Fam108B serine hydrolase inhibitors, primary screen, counter-screen for RBBP9 inhibitor project, biochemical, fluorescence polarization | recombinant Fam108B, FP-Rh probe fluorescence polarization | inhibition, % at 9.51 µM | 300,000 tested, 0.33% active | AID 1947, 2009;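 active means inhibition above the screen mean inhibition plus 3 SD, computed separately per campaign, cut at about 18% in these data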;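 further: inhibitors lower polarization as less probe binds the enzyme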
PREPL inh cf = human PREPL enzyme inhibitors, confirmation, biochemical, fluorescence polarization; recombinant PREPL, fluorescence polarization activity probe; 2,000 tested, 67% active; shares compounds with PREPL inhibitor; inhibition, % at 5.96 µM
Large screens that a line does not name were inactive (follow-up assays come after a bar, where shown). Most compounds without a hit are left out; they make up all but 2% or so of the library. Unless noted, no stated cut-off is given here; in the data, active means inhibition above about 43%; inactive means the rest.

Cc1cc(C)c(C#N)c(SCc2ccccc2)n1	none
Cc1ccc(C)c(NC(=O)COC(=O)c2cccc3c2C(=O)c2ccccc2C3=O)c1	PME-1 primary 89, PREPL inhibitor 60 | PREPL inh cf 47
CC(=O)Nc1ccc(NC(=O)C(C)OC(=O)CC23CC4CC(CC(Br)(C4)C2)C3)cc1 (centres undefined)	none (no result: PME-1 primary, GSTO1 inh, LYPLA2 counter, LYPLA1 inh, Fam108B counter)
O=C1N=C(N2CCOCC2)S/C1=C\c1ccccc1OS(=O)(=O)c1ccccc1	none
O=C(Cn1nc(CNc2ccc(Br)cc2)[n+]2c1CCCCC2)c1ccc([N+](=O)[O-])cc1	PREPL inhibitor 61.5 | PREPL inh cf 44.0
Cc1ccc(NC(=S)Nc2cccnc2)c(S(=O)(=O)N2CCCCC2)c1	none
O=C(N/N=C/c1cccs1)c1cncc(Br)c1	none
CC(C)OC(=O)c1cc2c(ccn2-c2ccc(F)cc2)n1CC(=O)N1CCN(C(=O)c2ccco2)CC1	PREPL inhibitor 47 | PREPL inh cf 48
Oc1nc(Nc2ccccc2)sc1/C=C1\C=Nc2ccccc21	PME-1 primary 44, PREPL inhibitor 59 | PREPL inh cf 63
c1cncc(N=c2scc(-c3cccc4ccccc34)n2CCCn2ccnc2)c1	PREPL inhibitor 53 | PREPL inh cf 54
O=C(COC(=O)CNC(=O)c1ccccc1)Nc1ccc(Cl)cn1	PREPL inhibitor 45 (no result: PME-1 primary, GSTO1 inh, LYPLA2 counter, LYPLA1 inh, Fam108B counter) | PREPL inh cf inactive
O=[N+]([O-])c1cccc(COc2ncnc3cc([N+](=O)[O-])ccc23)c1	PREPL inhibitor 47 | PREPL inh cf inactive
Cc1ccc(-c2csc(=Nc3cccnc3)n2CCCN2CCCC2=O)cc1C	PREPL inhibitor 49 | PREPL inh cf 54
CCCn1c(C)cc(-c2csc(N)n2)c1C	PREPL inhibitor 44 | PREPL inh cf inactive
Cc1ccccc1-c1nnn(CC(=O)N(C)CC(=O)Nc2ccccc2C(F)(F)F)n1	none
CCN(C(=O)CSc1nc(C)nc2sc3c(c12)CCC3)C1CCS(=O)(=O)C1 (centres undefined)	PREPL inhibitor 54 (no result: PME-1 primary, GSTO1 inh, LYPLA2 counter, LYPLA1 inh, Fam108B counter) | PREPL inh cf inactive
CC(NC(=O)C1CCN(C(=O)Nc2ccccc2)CC1)c1ccc(Cl)cc1 (centres undefined)	none (no result: GSTO1 inh, Fam108B counter)
CC(C)C[C@@H]1CN=C(N)N1C[C@@H]1CCCN1C[C@@H](C(C)C)N1C[C@@H](Cc2ccccc2)N(CCCC2CCCC2)C1=N	PREPL inhibitor 60 (no result: PME-1 primary, GSTO1 inh, LYPLA2 counter, LYPLA1 inh, Fam108B counter) | PREPL inh cf 51
O=C(COC(=O)C12CC3CC(CC(O)(C3)C1)C2)Nc1ccc(Cl)c(S(=O)(=O)N2CCOCC2)c1	none (no result: PME-1 primary, GSTO1 inh, LYPLA2 counter, LYPLA1 inh, Fam108B counter)
CC(=O)OCC1=C(C(=O)O)N2C(=O)C(NC(=O)c3ccc(COc4cccc(Cl)c4Cl)o3)C2SC1 (centres undefined)	none
COc1ccc(NC(=O)NNC(=O)c2cc3ccccc3cc2O)cc1	none
CN(C)c1ccc(C(CNC(=O)c2ccc(-c3ccccc3)cc2)N2CCOCC2)cc1 (centres undefined)	PREPL inhibitor 47 | PREPL inh cf 65
Cc1cc(C)c(N=C2SCC(=O)N2Cc2ccco2)c(C)c1	none
CCCCC[n+]1ccn(-c2nc3ccccc3nc2[N-]S(=O)(=O)c2ccc(C)cc2)c1	none
O=C(C1=C[C@@H](c2ccc(C(F)(F)F)cc2)C[C@@H](OCc2ccc(CO)cc2)O1)N1CCN(Cc2ccccc2)CC1	PREPL inhibitor 52 | PREPL inh cf 57
Cc1ccc(Cl)cc1NC(=O)COC(=O)c1ccccc1O	none
Nc1[nH]c(=O)ncc1F	none
CCCCN1C(=N)N([C@@H](CN2CCC[C@H]2CN2C(N)=NC[C@@H]2Cc2ccccc2)C(C)C)C[C@H]1Cc1ccccc1	PREPL inhibitor 65 (no result: PME-1 primary, GSTO1 inh, LYPLA2 counter, LYPLA1 inh, Fam108B counter) | PREPL inh cf 59
COc1ccc(C(=O)Cc2cc3ccccc3oc2=O)cc1	none
CN1CCN(C(=O)C2=C[C@@H](c3ccc4c(c3)OCO4)C[C@@H](OCc3ccc(CO)cc3)O2)CC1	PREPL inhibitor 45 | PREPL inh cf 54
Cc1ccc(C2C3=C(CC(C)(C)CC3=O)NC3=C2C(=O)c2ccccc23)cc1 (centres undefined)	none
CN(/C(=N/S(=O)(=O)c1cccs1)c1ccccc1)c1ccccc1	none
COC(=O)c1cccc(NC(=O)C(C)(C)C)c1	none
Cc1c(CCOC(=O)c2cc([N+](=O)[O-])cc([N+](=O)[O-])c2)sc[n+]1CC(=O)c1ccc(Br)cc1	PREPL inhibitor 54 | PREPL inh cf 70
COc1cccc(C2CC(c3ccc(C)cc3)Nc3nc(N)nn32)c1 (centres undefined)	PREPL inhibitor 49 | PREPL inh cf 51
Cc1ccc(-c2csc(=Nc3cccnc3)n2CCCn2ccnc2)cc1C	PREPL inhibitor 47 | PREPL inh cf 57
COc1ccc(-n2c(C)cc(-c3csc(N)n3)c2C)cc1	PREPL inhibitor 43 | PREPL inh cf inactive
CN1c2ccccc2Oc2nnc(N3CCN(Cc4ccccc4)CC3)cc21	PREPL inhibitor 46 | PREPL inh cf inactive
COc1cc(NC(=O)CSc2nnc(-c3ccncc3)o2)cc(OC)c1OC	none
CN1CCN(C(=O)C2=C[C@@H](c3ccc(C(F)(F)F)cc3)C[C@@H](OCc3ccc(CO)cc3)O2)CC1	PREPL inhibitor 59 | PREPL inh cf 59
O=C1NN(c2ccccc2)C(=O)/C1=C/c1ccc(-c2ccc(C(=O)O)cc2)o1	none
CCCCN1C(=N)N([C@@H](C)CN2CCC[C@H]2CN2C(N)=NC[C@@H]2Cc2ccccc2)C[C@H]1Cc1ccccc1	PREPL inhibitor 54 (no result: PME-1 primary, GSTO1 inh, LYPLA2 counter, LYPLA1 inh, Fam108B counter) | PREPL inh cf 44
Cc1ccc(N=Cc2sc(O)c3ccccc23)cc1	PREPL inhibitor 50.0 | PREPL inh cf 54.0
N=C1/C(=C\c2ccc(OC(=O)c3ccccc3)cc2)C(=O)N=C2SC(N3CCOCC3)=NN12	PREPL inhibitor 61 | PREPL inh cf inactive
CCc1ccc(-c2csc(NC(=O)C3=NN(c4ccccc4)C(=O)CC3)n2)cc1	PREPL inhibitor 44 | PREPL inh cf inactive
CCCC(=O)Nc1cc(OC)c(OC)cc1C(=O)O	none
